Test results taken from PubChem BioAssay AID1159580 (chemical genetic matrix, 2015).
About 2,000 (36%) of roughly 5,500 compounds were called active. Not shown: some 18% with an inconclusive outcome. Rule as the data show it: active = normalized growth mostly below about 0.91 (no sharp cut-off); inconclusive = no clear call, values can overlap the other calls; inactive = mostly above about 0.92. This is one part of the list.

Assay: chemical genetic growth profiling, strain panel (AID 1159580);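 also: tested at 20 µM; growth read once vehicle control cultures reached saturation at 30 °C; 1 = growth at the plate median or of vehicle wells; lower values mean less growth of the strain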
Conditions: growth OD
[1] = S. cerevisiae deletion strains, locus YDL101C, strain DUN1, active compounds read low
[2] = S. cerevisiae deletion strains, locus YDR150W, strain NUM1, active compounds read low
[3] = S. cerevisiae deletion strains, locus YHR030C, strain SLT2, active compounds read low
[4] = S. cerevisiae deletion strains, locus YJR075W, strain HOC1, active compounds read low
[5] = S. cerevisiae deletion strains, locus YNL153C, strain GIM3, active compounds read low

Measured: normalized growth

Cc1cccc(NC(=S)NCc2ccncc2)c1
inactive: S. cerevisiae deletion strains, locus YAL013W, strain DEP1, active compounds read low 1 | S. cerevisiae deletion strains, locus YBR229C, strain ROT2, active compounds read low 1 | [1] 0.988 | [2] 1 | S. cerevisiae deletion strains, locus YEL061C, strain CIN8, active compounds read low 1.01 | S. cerevisiae deletion strains, locus YGR078C, strain PAC10, active compounds read low 1.01 | S. cerevisiae deletion strains, locus YGR229C, strain SMI1, active compounds read low 0.992 | [3] 0.857 | S. cerevisiae deletion strains, locus YHR087W, strain rtc3, active compounds read low 0.99 | S. cerevisiae deletion strains, locus YJL187C, strain SWE1, active compounds read low 1.02 | S. cerevisiae deletion strains, locus YJR043C, strain POL32, active compounds read low 1 | [4] 0.987 | S. cerevisiae deletion strains, locus YLR039C, strain RIC1, active compounds read low 1.01 | S. cerevisiae deletion strains, locus YLR058C, strain SHM2 (second series), active compounds read low 1.01 | S. cerevisiae deletion strains, locus YLR085C, strain ARP6, active compounds read low 0.88 | S. cerevisiae deletion strains, locus YLR262C, strain YPT6, active compounds read low 1.01 | S. cerevisiae deletion strains, locus YML094W, strain GIM5, active compounds read low 0.974 | S. cerevisiae deletion strains, locus YMR219W, strain ESC1, active compounds read low 1.01 | S. cerevisiae deletion strains, locus YMR263W, strain SAP30, active compounds read low 0.981 | [5] 0.993 | S. cerevisiae deletion strains, locus YNL298W, strain CLA4 (second series), active compounds read low 1.01 | S. cerevisiae deletion strains, locus YNL322C, strain KRE1, active compounds read low 1.01 | S. cerevisiae deletion strains, locus YNR030W, strain Alg12, active compounds read low 1.03 | S. cerevisiae deletion strains, locus YPL055C, strain LGE1, active compounds read low 1.03 | S. cerevisiae deletion strains, locus YPL241C, strain CIN2, active compounds read low 0.998 | S. cerevisiae deletion strains, locus YPR135W, strain CTF4, active compounds read low 0.928 | S. cerevisiae strains, strain wild type, active compounds read low 0.997

COc1ccc(C(=O)NCc2cccnc2)cc1C(=O)NCc1cccnc1
inactive: S. cerevisiae deletion strains, locus YAL040C, strain CLN3, active compounds read low 0.994 | S. cerevisiae deletion strains, locus YCL061C, strain MRC1 (second series), active compounds read low 1.01 | [2] 1 | S. cerevisiae deletion strains, locus YDR363W, strain ESC2, active compounds read low 1 | S. cerevisiae deletion strains, locus YER002W, strain NOP16, active compounds read low 0.997 | [4] 1.02 | S. cerevisiae deletion strains, locus YMR307W, strain GAS1, active compounds read low 1.01 | S. cerevisiae deletion strains, locus YNL128W, strain TEP1, active compounds read low 1.01 | [5] 1.02 | S. cerevisiae deletion strains, locus YNL175C, strain NOP13, active compounds read low 1.02 | S. cerevisiae deletion strains, locus YNL197C, strain WHI3, active compounds read low 1.04 | S. cerevisiae deletion strains, locus YNL224C, strain SQS1, active compounds read low 1 | S. cerevisiae deletion strains, locus YOR083W, strain WHI5 (second series), active compounds read low 1.02

O=S(=O)(NC(=S)Nc1ccc(Cl)c(Cl)c1)c1ccccc1
inactive: S. cerevisiae deletion strains, locus YAR019C, strain CDC15, active compounds read low 1.01 | S. cerevisiae deletion strains, locus YBL105C, strain PKC1, active compounds read low 1.01 | S. cerevisiae deletion strains, locus YBR135W, strain CKS1, active compounds read low 0.997 | S. cerevisiae deletion strains, locus YBR136W, strain MEC1, active compounds read low 1 | S. cerevisiae deletion strains, locus YBR160W, strain CDC28, active compounds read low 1 | S. cerevisiae deletion strains, locus YDL017W, strain CDC7, active compounds read low 1.01 | S. cerevisiae deletion strains, locus YDL028C, strain MPS1, active compounds read low 1 | [1] 1.01 | S. cerevisiae deletion strains, locus YDL108W, strain KIN28, active compounds read low 1 | S. cerevisiae deletion strains, locus YDL132W, strain cdc53, active compounds read low 0.993 | S. cerevisiae deletion strains, locus YDL214C, strain PRR2, active compounds read low 1.02 | S. cerevisiae deletion strains, locus YDR052C, strain DBF4, active compounds read low 1.01 | S. cerevisiae deletion strains, locus YDR054C, strain cdc34, active compounds read low 1.01 | S. cerevisiae deletion strains, locus YDR226W, strain ADK1, active compounds read low 0.991 | S. cerevisiae deletion strains, locus YDR477W, strain SNF1, active compounds read low 1.02 | S. cerevisiae deletion strains, locus YER123W, strain YCK3, active compounds read low 1 | S. cerevisiae deletion strains, locus YER133W, strain GLC7, active compounds read low 1.01 | S. cerevisiae deletion strains, locus YFL009W, strain cdc4, active compounds read low 1.01 | S. cerevisiae deletion strains, locus YFL029C, strain CAK1, active compounds read low 1 | S. cerevisiae deletion strains, locus YFR003C, strain YPI1, active compounds read low 1 | S. cerevisiae deletion strains, locus YFR019W, strain FAB1, active compounds read low 1 | S. cerevisiae deletion strains, locus YFR028C, strain CDC14, active compounds read low 1 | S. cerevisiae deletion strains, locus YGR040W, strain KSS1, active compounds read low 1.01 | S. cerevisiae deletion strains, locus YGR052W, strain FMP48, active compounds read low 1.12 | S. cerevisiae deletion strains, locus YGR092W, strain DBF2, active compounds read low 0.988 | [3] 1.1 | S. cerevisiae deletion strains, locus YHR079C, strain IRE1, active compounds read low 1 | S. cerevisiae deletion strains, locus YHR082C, strain KSP1, active compounds read low 1.09 | S. cerevisiae deletion strains, locus YHR205W, strain SCH9, active compounds read low 0.995 | S. cerevisiae deletion strains, locus YIL147C, strain SLN1, active compounds read low 1 | S. cerevisiae deletion strains, locus YJL095W, strain BCK1, active compounds read low 1.05 | S. cerevisiae deletion strains, locus YJL128C, strain PBS2, active compounds read low 0.995 | S. cerevisiae deletion strains, locus YJL157C, strain FAR1, active compounds read low 1.01 | S. cerevisiae deletion strains, locus YJR016C, strain ILV3, active compounds read low 0.995 | S. cerevisiae deletion strains, locus YJR066W, strain TOR1 (second series), active compounds read low 0.992 | S. cerevisiae deletion strains, locus YJR066W, strain TOR1, active compounds read low 1.13 | S. cerevisiae deletion strains, locus YKL048C, strain ELM1, active compounds read low 1.02 | S. cerevisiae deletion strains, locus YKL067W, strain YNK1, active compounds read low 0.995 | S. cerevisiae deletion strains, locus YKL101W, strain HSL1, active compounds read low 1 | S. cerevisiae deletion strains, locus YKL193C, strain SDS22, active compounds read low 1 | S. cerevisiae deletion strains, locus YKL203C, strain TOR2, active compounds read low 1.07 | S. cerevisiae deletion strains, locus YLR113W, strain HOG1, active compounds read low 1.03 | S. cerevisiae deletion strains, locus YLR133W, strain CKI1, active compounds read low 1.01 | S. cerevisiae deletion strains, locus YLR403W, strain SFP1, active compounds read low 1.02 | S. cerevisiae deletion strains, locus YML070W, strain DAK1, active compounds read low 0.999 | S. cerevisiae deletion strains, locus YMR001C, strain CDC5, active compounds read low 1 | S. cerevisiae deletion strains, locus YMR205C, strain PFK2 (second series), active compounds read low 1 | S. cerevisiae deletion strains, locus YMR277W, strain FCP1, active compounds read low 1 | S. cerevisiae deletion strains, locus YNL006W, strain LST8, active compounds read low 0.984 | S. cerevisiae deletion strains, locus YNL020C, strain ARK1, active compounds read low 1 | S. cerevisiae deletion strains, locus YNL161W, strain CBK1, active compounds read low 0.996 | S. cerevisiae deletion strains, locus YNL183C, strain NPR1, active compounds read low 0.986 | S. cerevisiae deletion strains, locus YNL207W, strain RIO2, active compounds read low 1.01 | S. cerevisiae deletion strains, locus YNL222W, strain SSU72, active compounds read low 0.995 | S. cerevisiae deletion strains, locus YNL307C, strain MCK1 (second series), active compounds read low 0.987 | S. cerevisiae deletion strains, locus YOL078W, strain AVO1, active compounds read low 1 | S. cerevisiae deletion strains, locus YOL136C, strain PFK27, active compounds read low 1 | S. cerevisiae deletion strains, locus YOR061W, strain CKA2, active compounds read low 1.02 | S. cerevisiae deletion strains, locus YOR119C, strain RIO1, active compounds read low 1.13 | S. cerevisiae deletion strains, locus YOR231W, strain MKK1, active compounds read low 1.02 | S. cerevisiae deletion strains, locus YOR329C, strain SCD5, active compounds read low 1.01 | S. cerevisiae deletion strains, locus YPL031C, strain PHO85, active compounds read low 1.02 | S. cerevisiae deletion strains, locus YPL153C, strain RAD53, active compounds read low 1 | S. cerevisiae deletion strains, locus YPL204W, strain HRR25, active compounds read low 0.999 | S. cerevisiae deletion strains, locus YPL209C, strain IPL1, active compounds read low 0.996 | S. cerevisiae deletion strains, locus YPL256C, strain CLN2, active compounds read low 1.01 | S. cerevisiae deletion strains, locus YPR025C, strain CCL1, active compounds read low 0.998 | S. cerevisiae deletion strains, locus YPR106W, strain ISR1, active compounds read low 1.01 | S. cerevisiae deletion strains, locus YPR111W, strain DBF20, active compounds read low 0.994 | S. cerevisiae deletion strains, strain NNK1, active compounds read low 1 | S. cerevisiae deletion strains, strain TSCII, active compounds read low 0.999
